“And” between values parts separate entries of the source, which are not always exact repeats. Equal entries are not always repeated. Where a structure was tested more than once in an assay, its records may differ in their call. The source made the active and inactive calls. Rule for the calls: active = hit-call score of the fitted dose curve at least 0.9, where 1 is the maximum; inactive = score below 0.9.

Read-out in this assay: Interferon-inducible T-cell alpha chemoattractant (ITAC), CXCL11 (gene 6373)
The experiment in a line: BSK_BE3C_ITAC: BioMAP Diversity Plus: BE3C Assay for Interferon-inducible T-cell alpha chemoattractant (ITAC) Biomarker Activity (AID 2284279). The settings on record: primary human bronchial epithelial cells. As to the method:
BSK_BE3C is a cell-based, multiplexed-readout assay that uses bronchial epithelial cell, a human lung primary cell, with measurements taken at 24 hours after chemical dosing in a 96-well plate.BSK_BE3C_ITAC is an assay component measured in the BSK_BE3C assay. It measures I-TAC antibody related to regulation of gene expression using ELISA technology.Data from the assay component BSK_BE3C_ITAC was analyzed at the endpoint, BSK_BE3C_ITAC, in the positive analysis fitting direction relative to DMSO as the negative control and baseline of activity. Using a type of binding reporter, gain or loss-of-signal activity can be used to understand protein changes. To generalize the intended target to other relatable targets, this assay endpoint is annotated to the 'cytokine' intended target family, where the subfamily is 'chemotactic factor'.
The levels of cell surface (or secreted, indicated by the prefix "s") biomarker endpoints were measured by ELISA. Overt cytotoxicity to cells in confluent adherent cultures (all systems other than the BT system) was assessed by measuring total protein levels using sulforhodamine B (SRB) staining in parallel cultures at the time of biomarker measurements, indicated as SRB endpoints. For proliferation assays for adherent cell types, individual cell types are cultured at sub-confluence and relative cell numbers quantified by SRB staining at time points optimized for each system (48 h: 3C and CASM3C systems; 72 h: BT and HDF3CGF systems; 96 h: SAg system). SRB was performed by staining cells with 0.1% SRB after fixation with 10% TCA and reading wells at 560 nm.Viability and proliferation of PBMC (T cells) was quantified by Alamar Blue reduction for the SAg and BT systems. For PBMC viability (referred to as PBMC Cytotoxicity within the assay endpoint names), cells were plated (75,000/well in a 96-well plate) and then chemical samples added for 1 h before addition of activators, SEB and TSST-1 (20 ng/mL final concentration each). Cells were incubated for 90 h. Then, Alamar Blue (20 uL/well) (Invitrogen, Cat DAL1100) was added for 6 h, and the plates were read with a fluorescence microplate reader at 546/580 nm (excitation/emission). For PBMC proliferation, cells were plated and activated as above but incubated for only 16 h prior to addition of Alamar Blue. Plates were read after 6 h.
With `CCCO[Si](OCCC)(OCCC)OCCC`, the outcome was inactive.

Take `CC(C)(CO)CO`: the result was inactive.

As to `OCC(F)(OC(F)(F)C(F)(OC(F)(F)C(F)(F)C(F)(F)F)C(F)(F)F)C(F)(F)F` (centres undefined), the outcome was inactive and the AC50 was 5.2 µM (active).

On to `O=C(O)C(F)(F)OC(F)(F)C(F)(F)OC(F)(F)C(F)(F)C(F)(F)C(F)(F)F`, for which the AC50 was 7.77 µM (active) and 7.6 µM (active).

`CCn1cc(C(=O)O)c(=O)c2ccc(C)nc21`: the result was inactive.

Turning to `c1ccc(OCCOc2ccccc2)cc1`, the outcome was inactive.

`C=C(F)C(=O)OC(C(F)(F)F)C(F)(F)F`: the outcome was inactive.

`CC(=O)c1ccc(C)cc1`: the outcome was inactive.

Turning to `O=C(O)C(F)(F)C(F)(F)C(F)(F)C(F)(F)C(F)(F)C(F)(F)C(F)(F)C(F)F`, the outcome was inactive.

On to `CCCCN(CCO)CCO`, for which the outcome was inactive.

With `O=S(=O)(O)C(F)(F)C(F)(F)OC(F)(F)C(F)(F)F`, the result was inactive.

For the compound `CC(C)CCCC(C)(C)O`, the outcome was inactive.

Take `C=C(C)C(=O)OCCC(F)(F)C(F)(F)C(F)(F)C(F)(F)C(F)(F)C(F)(F)C(F)(F)C(F)(F)F`: the result was inactive.

Values taken from PubChem BioAssay (EPA / NIEHS).
